Source: PubChem
Compounds with a hit are over-represented: about 4.6% of the library has one in this group of screens.
D1 antagonist – human D1 dopamine receptor antagonism. P21728. HEK293 TREx D1 cells, calcium flux, dopamine EC80; active compounds read low. activity change, negative = inhibition, % at 10 µM. hit rate 3.2% among 360,000; in the data active means activity change below about -30%; further: on the % scale 0 is the no-effect control and ±100 the full control effect
Target sequence (P21728 whole entry, looked up): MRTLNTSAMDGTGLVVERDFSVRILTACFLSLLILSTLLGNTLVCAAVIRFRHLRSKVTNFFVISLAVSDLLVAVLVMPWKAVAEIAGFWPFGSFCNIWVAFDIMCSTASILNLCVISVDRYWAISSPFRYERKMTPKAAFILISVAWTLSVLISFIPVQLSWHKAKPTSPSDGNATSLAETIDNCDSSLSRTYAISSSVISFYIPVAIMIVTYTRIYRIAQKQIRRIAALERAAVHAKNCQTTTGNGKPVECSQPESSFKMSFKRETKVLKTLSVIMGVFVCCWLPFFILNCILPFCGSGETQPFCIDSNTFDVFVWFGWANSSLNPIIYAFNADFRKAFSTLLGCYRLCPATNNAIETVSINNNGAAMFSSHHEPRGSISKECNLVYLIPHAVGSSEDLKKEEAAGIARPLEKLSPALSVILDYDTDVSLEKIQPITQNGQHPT
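Kinetic fluorescence of a calcium dye serves as the read-out. D1-expressing Hek293 Trex cells, induced overnight at 30 C, are exposed to compound for 180 s before an EC80 dopamine addition, then read 180 s further.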
D1 potentiator – enhances dopamine response at the human D1 receptor | P21728 | HEK293 TREx D1 cells, calcium flux, dopamine EC20 potentiation | potentiation, % at 10 µM | hit rate 0.036% among 360,000; in the data active means potentiation above about 30%; further: 0% is about no effect
TRHR agonist – activates the human TRH receptor. P34981. TRHR cells, calcium flux fluo-8, FDSS agonist mode. activation, % at 2 µM. hit rate 0.18% among 360,000. AID 493084; further: 0% is about no effect
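TRHR-expressing cells, plated overnight in medium with 10% serum, were loaded with fluo-8 calcium dye at room temperature. After a 10 s baseline, library compound was pin-added and calcium release was recorded kinetically (ex 480/em 530) as agonist response.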
D1 agonist – human D1 receptor agonism. hit rate 1% among 360,000. activation, % at 2 µM. HEK293 T-REx D1 cells, calcium flux, agonist mode; further: 0% is about no effect
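Inducible HEK293 T-REx D1 cells, force-coupled to calcium signalling, were plated at 4000 cells/well with tetracycline and held overnight at 30 C. After no-wash calcium dye loading, compound-evoked calcium rise over 180 s flagged agonists.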
TRHR PAM – TRH receptor (human) allosteric enhancement. TRHR cells, fluo-8 calcium fluorescence, EC20 TRH enhancement. P34981. enhancement, % at 2 µM. hit rate 0.66% among 360,000; in the data active means enhancement above about 30%; further: 0% is about no effect
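Enhancer read-out: after compound pinning and an initial kinetic agonist-mode read, an EC20 of TRH (10 nM final) was injected and fluo-8 calcium signal (Ex 480/Em 530) followed at 1 s/cycle for 100 cycles in TRHR-expressing cells.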
* = called active by the depositor; . = not tested or not shown. Unless noted, no stated cut-off is given here; in the data, active means activation above about 30%; inactive means the rest.

SMILES | D1 antagonist | D1 potentiator | TRHR agonist | D1 agonist | TRHR PAM
Cc1cccc(Cn2cc3c(=O)n(CC(=O)Nc4cccc(C)c4C)nc-3c3cc(F)ccc32)c1 | 3 | -1 | -1 | 0 | -14
CCOC(=O)c1c(NC(=O)c2cc(-c3cccc(OC)c3)on2)sc2c1CCCC2 | 6 | 1 | 1 | 0 | 5
Nc1nc(-c2ccccc2)c(-c2ccc([N+](=O)[O-])cc2)s1 | -4 | -4 | 21 | 71* | 8
Nc1c(C(=O)Nc2cccc(Cl)c2)sc2nc3c(cc12)CN(Cc1ccccc1)CC3 | -2 | 3 | 0 | 3 | 33*
Cc1c(Cl)cccc1-n1nnc(-c2nc(-c3ccc4c(c3)OCO4)no2)c1C | -10 | -2 | 0 | 2 | 2
CCOC(=O)CN(c1ccccn1)S(=O)(=O)c1ccccc1 | 10 | 4 | 1 | 3 | -1
O=C(NCc1ccco1)c1ccc2c(c1)N(Cc1ccc(Cl)cc1)CCS2 | -37* | -8 | 0 | 2 | -2
COc1cc(C(=O)NCC(c2ccco2)S(=O)(=O)c2cccs2)cc(OC)c1OC (centres undefined) | . | 1 | 0 | 3 | 1
CC(C)c1ccc2nc3sc(C(=O)N4CCc5ccccc5C4)c(N)c3cc2c1 | 1 | 0 | 8 | 31* | -2
CCN(CC)CCNC(=O)/C(=N\O)c1ccccn1 | 3 | -1 | 0 | 1 | 2
O=C1/C(=C/C=C/c2ccco2)SC(=S)N1c1ccc(O)cc1 | 8 | -4 | 1 | 6 | 15
Cc1cc(=O)n2ccccc2c1C#N | -1 | 1 | 1 | 1 | -5
O=C(Nc1nnc(S(=O)(=O)N2CCCc3ccccc32)s1)c1ccccc1 | -33* | 0 | 0 | 0 | 2
O=C(Nc1ccc(Br)cc1)c1cccc(N2C(=O)C3CCCCC3C2=O)c1 (centres undefined) | -14 | -5 | 0 | 8 | -3
COc1ccccc1Nc1c2c(nc3ccccc13)CCC2 | -38* | -19 | 0 | 6 | 2
NC(=O)c1oc2ccccc2c1NC(=O)C1CCCCC1 | 7 | -5 | 0 | 0 | 38*
O=C(CCCc1ccccc1)Nc1cccc([N+](=O)[O-])c1 | -37* | -11 | 0 | 14 | -9
CCOc1ccc(N(C)S(=O)(=O)c2ccc3c(c2)C(C)(C)C(=O)N3C)cc1 | -36* | -3 | -1 | 2 | 6
CC(C)(C)c1ccc(OCCCN2CCCC2)cc1 | -11 | -5 | 0 | 15 | 38*
CCOC(=O)N1CCC(N2C(=O)c3ccccc3C2Nc2ccccc2C)CC1 (centres undefined) | -71* | 3 | 0 | -3 | 0
O=C1NC2(CCCCC2)C(=O)N1CCS(=O)(=O)Oc1ccccc1 | -3 | 0 | 0 | 0 | 38*
Cc1ccccc1Cn1c(CN2CCC(C(=O)NCCN(C)C)CC2)cc2ccccc21 | -8 | -3 | 4 | 45* | 3
N#CCCN(C(=O)COC(=O)c1ccc(S(=O)(=O)N2CCCC2)cc1)c1cccc(Cl)c1 | -6 | -2 | 1 | 31* | -4
COc1ccc(CC(=O)NC2CC(=O)N(c3cccc(F)c3)C2)cc1OC (centres undefined) | . | -2 | 0 | -3 | 7
CCOC(=O)N1CCN(C(=O)c2ccc3c(c2)N(Cc2ccccc2F)C(=O)c2ccccc2S3=O)CC1 (centres undefined) | -47* | -4 | 0 | 0 | 7
SMILES | D1 antagonist | D1 potentiator | TRHR agonist | D1 agonist | TRHR PAM
COc1cccc(-c2cc(C(F)(F)F)nc(NCCc3ccc(OC)c(OC)c3)n2)c1 | -53* | 0 | 1 | 11 | -5
COc1ccc(-c2c(C)nn3c(C(F)(F)F)cc(-c4ccccc4)nc23)cc1 | -8 | -2 | 2 | -1 | -5
O=C(NCc1ccc(F)cc1Cl)C1CCN(S(=O)(=O)N2CCCCC2)CC1 | -18 | -10 | 0 | 50* | 3
CCOC(=O)N1CCN(C(=O)c2c[nH]c3ccc(S(=O)(=O)N(C)c4ccc(OCC)cc4)cc3c2=O)CC1 | -89* | -19 | 0 | 2 | 24
CCn1ncc(S(=O)(=O)Nc2cccnc2)c1C | -41* | -10 | 1 | 2 | -10
CCOc1ccccc1CNC(=O)Cn1c(-c2ccccc2)cc(C(C)=O)c1C | -11 | 0 | 0 | -1 | -3
